According to the supplement of paper PMC6411743:
± gives the standard deviation of the averaged measurements. The full data set covers some 6,500 targets. This sample favours those with the largest changes.

How the values were obtained:
Experiment in all cases: NP40-soluble protein abundance relative to vehicle (solubility fold change) (ratio); higher = more soluble protein in presence of ATP
[1] = target: A0A075B6F5|F5GXR6|Q8IUG5|Q8IUG5-2 (UniProt Q8IUG5)
In short: (§1)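 Jurkat crude lysate prepared with a Dounce homogeniser was treated at eight concentrations spanning 0.1 to 10 mM, 10 min at room temperature then 3 min at 37 °C. Solubilisation with 0.8% NP40 and benzonase and ultracentrifugation preceded TMT labelling of the supernatant for LC-MS/MS. Fold change against the detergent-processed vehicle was determined per replicate from vsn-normalised intensities, across three independent experiments.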

A0A087WTM7|P04114 = A0A087WTM7|P04114 (UniProt P04114)
In short: as §1

A0A087WV29|Q9H0A0 = target: T1, A0A087WV29|Q9H0A0 (UniProt Q9H0A0)
T1 sequence (whole entry): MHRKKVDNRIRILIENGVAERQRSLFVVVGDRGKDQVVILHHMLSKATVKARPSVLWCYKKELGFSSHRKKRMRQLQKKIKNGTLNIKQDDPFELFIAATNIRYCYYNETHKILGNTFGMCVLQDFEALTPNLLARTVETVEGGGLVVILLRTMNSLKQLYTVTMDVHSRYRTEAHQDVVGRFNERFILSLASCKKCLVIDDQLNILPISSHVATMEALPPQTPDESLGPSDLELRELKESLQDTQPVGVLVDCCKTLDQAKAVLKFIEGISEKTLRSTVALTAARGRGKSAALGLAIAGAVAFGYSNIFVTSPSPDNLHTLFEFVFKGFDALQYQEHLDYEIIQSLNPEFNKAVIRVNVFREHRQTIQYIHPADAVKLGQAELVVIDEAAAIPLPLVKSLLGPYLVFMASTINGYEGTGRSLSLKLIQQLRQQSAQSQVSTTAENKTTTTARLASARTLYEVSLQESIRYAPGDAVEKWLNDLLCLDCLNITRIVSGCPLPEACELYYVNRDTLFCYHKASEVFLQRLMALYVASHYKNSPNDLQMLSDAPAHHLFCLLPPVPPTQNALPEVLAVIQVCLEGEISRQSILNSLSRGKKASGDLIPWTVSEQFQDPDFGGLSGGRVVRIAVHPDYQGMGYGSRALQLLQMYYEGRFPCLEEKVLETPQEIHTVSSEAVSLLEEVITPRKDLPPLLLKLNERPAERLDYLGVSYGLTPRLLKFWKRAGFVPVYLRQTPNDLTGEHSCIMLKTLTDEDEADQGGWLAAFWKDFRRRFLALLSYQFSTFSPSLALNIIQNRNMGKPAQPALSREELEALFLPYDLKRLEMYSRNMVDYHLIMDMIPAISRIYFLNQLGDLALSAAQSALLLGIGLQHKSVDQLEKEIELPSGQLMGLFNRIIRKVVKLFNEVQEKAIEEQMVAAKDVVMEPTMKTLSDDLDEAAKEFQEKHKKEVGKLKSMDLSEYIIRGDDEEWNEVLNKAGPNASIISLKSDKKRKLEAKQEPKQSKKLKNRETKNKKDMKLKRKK
In short: as §1

[2] = target: T2, A0A087WVA8|Q8IWB9|Q8IWB9-2 (UniProt Q8IWB9)
T2 sequence (whole entry): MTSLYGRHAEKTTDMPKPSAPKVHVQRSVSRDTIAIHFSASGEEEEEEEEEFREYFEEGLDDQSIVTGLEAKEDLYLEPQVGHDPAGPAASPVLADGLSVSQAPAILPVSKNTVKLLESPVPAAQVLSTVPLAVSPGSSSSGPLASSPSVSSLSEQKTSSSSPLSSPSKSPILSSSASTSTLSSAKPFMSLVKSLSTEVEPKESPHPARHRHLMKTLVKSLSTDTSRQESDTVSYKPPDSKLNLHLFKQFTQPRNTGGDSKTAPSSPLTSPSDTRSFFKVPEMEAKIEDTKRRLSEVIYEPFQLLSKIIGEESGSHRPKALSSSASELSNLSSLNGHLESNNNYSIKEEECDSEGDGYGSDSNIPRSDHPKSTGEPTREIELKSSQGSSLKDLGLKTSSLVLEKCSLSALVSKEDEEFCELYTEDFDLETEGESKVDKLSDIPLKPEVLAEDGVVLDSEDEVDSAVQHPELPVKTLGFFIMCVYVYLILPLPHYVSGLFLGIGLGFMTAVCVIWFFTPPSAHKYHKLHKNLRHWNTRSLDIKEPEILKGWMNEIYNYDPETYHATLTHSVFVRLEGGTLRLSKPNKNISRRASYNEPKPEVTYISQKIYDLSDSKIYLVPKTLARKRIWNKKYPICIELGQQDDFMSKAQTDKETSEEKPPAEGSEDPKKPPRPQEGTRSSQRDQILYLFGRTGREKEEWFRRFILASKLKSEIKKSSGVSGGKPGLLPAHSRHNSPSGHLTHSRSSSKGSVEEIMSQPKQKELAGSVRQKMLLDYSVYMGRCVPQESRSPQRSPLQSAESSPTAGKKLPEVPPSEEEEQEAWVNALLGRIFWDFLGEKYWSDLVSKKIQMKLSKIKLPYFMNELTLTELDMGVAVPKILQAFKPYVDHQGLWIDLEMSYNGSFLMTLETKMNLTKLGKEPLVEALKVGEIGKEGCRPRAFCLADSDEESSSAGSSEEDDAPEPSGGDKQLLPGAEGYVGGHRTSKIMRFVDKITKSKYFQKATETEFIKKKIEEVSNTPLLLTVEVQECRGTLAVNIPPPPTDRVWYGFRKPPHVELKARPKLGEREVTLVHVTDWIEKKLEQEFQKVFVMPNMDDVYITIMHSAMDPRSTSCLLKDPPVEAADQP
In short: as §1

A0A087WWP8 = A0A087WWP8 (UniProt Q5VWQ0)
In short: as §1

A0A087WWP8, sequence (Q5VWQ0 whole entry): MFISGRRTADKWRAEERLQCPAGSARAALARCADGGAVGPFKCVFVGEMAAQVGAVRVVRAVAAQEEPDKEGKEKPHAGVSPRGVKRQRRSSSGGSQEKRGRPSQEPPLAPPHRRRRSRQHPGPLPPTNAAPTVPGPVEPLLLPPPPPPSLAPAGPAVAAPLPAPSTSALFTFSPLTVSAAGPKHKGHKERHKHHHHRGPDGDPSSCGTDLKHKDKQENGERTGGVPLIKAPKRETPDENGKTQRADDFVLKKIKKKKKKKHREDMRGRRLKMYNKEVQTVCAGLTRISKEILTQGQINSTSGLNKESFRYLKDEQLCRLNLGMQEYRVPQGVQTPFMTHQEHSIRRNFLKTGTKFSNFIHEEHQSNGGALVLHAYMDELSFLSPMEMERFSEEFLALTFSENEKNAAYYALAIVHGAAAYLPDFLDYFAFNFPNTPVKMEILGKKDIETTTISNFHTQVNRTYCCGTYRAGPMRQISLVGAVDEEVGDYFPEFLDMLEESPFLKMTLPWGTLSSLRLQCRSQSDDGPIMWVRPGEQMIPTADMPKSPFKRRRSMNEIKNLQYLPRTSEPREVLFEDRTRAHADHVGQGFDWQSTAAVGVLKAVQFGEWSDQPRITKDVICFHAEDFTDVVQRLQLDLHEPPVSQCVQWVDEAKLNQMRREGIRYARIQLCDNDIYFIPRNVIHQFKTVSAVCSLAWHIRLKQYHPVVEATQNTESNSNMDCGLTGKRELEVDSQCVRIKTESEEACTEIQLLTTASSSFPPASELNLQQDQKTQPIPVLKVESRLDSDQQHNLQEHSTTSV
A0A075B6F5|F5GXR6|Q8IUG5|Q8IUG5-2, sequence (Q8IUG5 whole entry, one chain of several): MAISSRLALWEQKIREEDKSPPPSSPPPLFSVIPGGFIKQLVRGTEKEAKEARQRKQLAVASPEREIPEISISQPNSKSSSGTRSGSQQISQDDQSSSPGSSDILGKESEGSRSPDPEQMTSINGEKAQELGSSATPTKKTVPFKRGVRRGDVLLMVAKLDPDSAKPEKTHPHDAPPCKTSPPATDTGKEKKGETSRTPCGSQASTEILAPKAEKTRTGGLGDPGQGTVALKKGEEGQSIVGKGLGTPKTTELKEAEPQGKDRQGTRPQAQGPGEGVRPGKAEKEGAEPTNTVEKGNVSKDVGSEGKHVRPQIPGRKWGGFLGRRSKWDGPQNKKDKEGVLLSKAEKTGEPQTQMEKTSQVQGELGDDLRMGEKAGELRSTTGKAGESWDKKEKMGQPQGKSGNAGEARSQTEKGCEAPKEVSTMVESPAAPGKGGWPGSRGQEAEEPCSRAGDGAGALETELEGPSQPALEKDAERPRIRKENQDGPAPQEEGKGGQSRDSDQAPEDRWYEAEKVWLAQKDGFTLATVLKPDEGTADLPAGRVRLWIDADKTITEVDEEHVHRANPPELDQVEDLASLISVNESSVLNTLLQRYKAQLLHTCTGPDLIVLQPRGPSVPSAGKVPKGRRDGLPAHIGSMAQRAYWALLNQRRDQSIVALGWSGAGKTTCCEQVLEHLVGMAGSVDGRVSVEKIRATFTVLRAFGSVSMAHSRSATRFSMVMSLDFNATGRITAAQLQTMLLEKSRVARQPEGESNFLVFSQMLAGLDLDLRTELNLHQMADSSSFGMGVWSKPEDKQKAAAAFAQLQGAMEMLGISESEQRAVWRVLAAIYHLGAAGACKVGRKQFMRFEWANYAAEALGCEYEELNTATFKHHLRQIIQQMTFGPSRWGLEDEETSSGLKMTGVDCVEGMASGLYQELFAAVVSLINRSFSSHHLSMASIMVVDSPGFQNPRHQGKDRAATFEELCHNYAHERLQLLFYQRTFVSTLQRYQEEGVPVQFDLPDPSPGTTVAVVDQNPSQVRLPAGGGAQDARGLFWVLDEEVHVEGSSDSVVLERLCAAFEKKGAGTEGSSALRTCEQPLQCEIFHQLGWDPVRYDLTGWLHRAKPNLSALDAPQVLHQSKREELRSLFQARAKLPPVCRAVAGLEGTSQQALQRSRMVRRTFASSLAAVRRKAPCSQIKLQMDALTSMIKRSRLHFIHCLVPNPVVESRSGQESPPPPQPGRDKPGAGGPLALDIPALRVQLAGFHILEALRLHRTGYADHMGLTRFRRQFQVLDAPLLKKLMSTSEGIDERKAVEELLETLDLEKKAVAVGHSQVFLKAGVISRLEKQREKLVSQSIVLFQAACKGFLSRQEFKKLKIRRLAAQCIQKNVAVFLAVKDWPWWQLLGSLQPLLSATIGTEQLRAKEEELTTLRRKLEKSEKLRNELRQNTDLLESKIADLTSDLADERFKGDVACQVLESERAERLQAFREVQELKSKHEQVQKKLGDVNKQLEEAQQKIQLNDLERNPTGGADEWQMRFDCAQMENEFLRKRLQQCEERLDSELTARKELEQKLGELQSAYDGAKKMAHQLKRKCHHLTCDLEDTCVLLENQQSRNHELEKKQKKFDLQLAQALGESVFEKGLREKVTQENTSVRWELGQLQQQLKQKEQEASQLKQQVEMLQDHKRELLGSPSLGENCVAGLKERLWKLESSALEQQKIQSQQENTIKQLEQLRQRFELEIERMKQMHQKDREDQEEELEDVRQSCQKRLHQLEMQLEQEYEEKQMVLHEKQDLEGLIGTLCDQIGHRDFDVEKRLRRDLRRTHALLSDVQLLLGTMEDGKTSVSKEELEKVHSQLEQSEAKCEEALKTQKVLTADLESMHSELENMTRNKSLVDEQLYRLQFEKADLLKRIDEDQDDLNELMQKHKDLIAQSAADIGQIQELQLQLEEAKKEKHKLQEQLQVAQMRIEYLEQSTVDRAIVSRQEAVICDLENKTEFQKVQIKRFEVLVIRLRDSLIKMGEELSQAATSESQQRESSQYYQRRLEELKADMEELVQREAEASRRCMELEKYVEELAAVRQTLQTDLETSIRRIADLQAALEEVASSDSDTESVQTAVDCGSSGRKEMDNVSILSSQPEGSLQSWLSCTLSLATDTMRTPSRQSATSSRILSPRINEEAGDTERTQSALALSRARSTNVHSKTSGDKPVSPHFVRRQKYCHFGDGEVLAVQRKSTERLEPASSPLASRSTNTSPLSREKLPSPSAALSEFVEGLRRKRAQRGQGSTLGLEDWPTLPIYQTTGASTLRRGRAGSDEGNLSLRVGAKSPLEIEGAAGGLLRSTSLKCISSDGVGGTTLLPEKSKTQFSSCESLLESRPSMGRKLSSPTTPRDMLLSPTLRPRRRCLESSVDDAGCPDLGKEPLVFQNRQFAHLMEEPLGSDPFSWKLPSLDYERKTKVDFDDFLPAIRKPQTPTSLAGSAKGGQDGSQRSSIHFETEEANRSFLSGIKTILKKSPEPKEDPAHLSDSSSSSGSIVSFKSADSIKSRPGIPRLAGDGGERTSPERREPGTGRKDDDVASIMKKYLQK

Work on Nc1ncnc2c1ncn2[C@@H]1O[C@H](COP(=O)(O)OP(=O)(O)OP(=O)(O)O)[C@@H](O)[C@H]1O [adenosine triphosphate] yielded an NP40-soluble protein abundance ([1]; concentration: 1mM) of 0.986 ± 0.023, an NP40-soluble protein abundance ([1]; concentration: 2mM) of 0.927 ± 0.014 and an NP40-soluble protein abundance ([1]; concentration: 4mM) of 1.1 ± 0.016. The NP40-soluble protein abundance ([1]; concentration: 6mM) was 1.06 ± 0.022, the NP40-soluble protein abundance ([1]; concentration: 8mM) was 1.14 ± 0.13 and the NP40-soluble protein abundance ([1]; concentration: 10mM) was 1.18 ± 0.18. For the same compound, the NP40-soluble protein abundance (A0A087WTM7|P04114; concentration: 1mM) was 1.09 ± 0.039, the NP40-soluble protein abundance (A0A087WTM7|P04114; concentration: 2mM) was 1.05 ± 0.029 and the NP40-soluble protein abundance (A0A087WTM7|P04114; concentration: 4mM) was 0.98 ± 0.11. It also gave an NP40-soluble protein abundance (A0A087WTM7|P04114; concentration: 6mM) of 0.965 ± 0.086, an NP40-soluble protein abundance (A0A087WTM7|P04114; concentration: 8mM) of 0.976 ± 0.082 and an NP40-soluble protein abundance (A0A087WTM7|P04114; concentration: 10mM) of 0.989 ± 0.074. The NP40-soluble protein abundance (A0A087WV29|Q9H0A0; concentration: 1mM) was 1.2 ± 0.1, the NP40-soluble protein abundance (A0A087WV29|Q9H0A0; concentration: 2mM) was 1.37 ± 0.1 and the NP40-soluble protein abundance (A0A087WV29|Q9H0A0; concentration: 4mM) was 1.59 ± 0.11. It also gave an NP40-soluble protein abundance (A0A087WV29|Q9H0A0; concentration: 6mM) of 1.69 ± 0.18, an NP40-soluble protein abundance (A0A087WV29|Q9H0A0; concentration: 8mM) of 2.15 ± 0.14 and an NP40-soluble protein abundance (A0A087WV29|Q9H0A0; concentration: 10mM) of 2.32 ± 0.22. The NP40-soluble protein abundance ([2]; concentration: 1mM) was 1.02 ± 0.043, the NP40-soluble protein abundance ([2]; concentration: 2mM) was 0.975 ± 0.072 and the NP40-soluble protein abundance ([2]; concentration: 4mM) was 0.984 ± 0.062. For the same compound, the NP40-soluble protein abundance ([2]; concentration: 6mM) was 0.982 ± 0.024, the NP40-soluble protein abundance ([2]; concentration: 8mM) was 0.973 ± 0.07 and the NP40-soluble protein abundance ([2]; concentration: 10mM) was 0.993 ± 0.052. It also gave an NP40-soluble protein abundance (A0A087WWP8; concentration: 1mM) of 1.48 ± 0.058, an NP40-soluble protein abundance (A0A087WWP8; concentration: 2mM) of 1.53 ± 0.045 and an NP40-soluble protein abundance (A0A087WWP8; concentration: 4mM) of 1.61 ± 0.043.
